# Active and inactive are the calls of the source. The rule behind the calls is not given here.
# Test system: HIV-1 nucleocapsid protein NCp7 (binding to TG oligonucleotide)
# Assay: HIV Nucleocapsid (AID 346);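 note: potency is for inhibitors that block NC binding and lower polarization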
# Conditions: HIV-1 NC / fluorescein-TGTGTGTG probe, fluorescence polarization
# Procedure, shortened: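 HIV-1 NC (100 nM) binding to fluorescein-labelled ssDNA TG4xF (10 nM) in Hepes pH 7.5, 250mM NaCl, 1uM ZnCl2, TCEP and 2-mercaptoethanol; compounds pin-transferred, 1 hr room temperature, fluorescence polarization read on CCD imager.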
# Potency is the fitted concentration of half-maximal effect.
row,Structure (SMILES),Potency
1,N#CCCn1c(=O)c(-c2ccc(F)cc2)nc2cnc(Oc3ccccc3)nc21,> 20 µM (inactive)
2,O=c1c(-c2cccs2)nc2cnc(N3CCOCC3)nc2n1CCc1ccccc1,> 20 µM (inactive)
3,O=c1c(-c2ccc(F)cc2)nc2cnc(N3CCOCC3)nc2n1CCc1ccccc1,> 20 µM (inactive)
4,CN(C)C(=O)c1ccc(-c2nccc(NCc3cccs3)n2)cc1,> 20 µM (inactive)
5,O=S(=O)(c1ccccc1)N1CCC2(CC1)CN(c1ccccc1)C2,> 20 µM (inactive)
6,Cc1noc(C)c1-c1nc(Nc2ccccc2)c2ccccc2n1,> 20 µM (inactive)
7,COc1ccc(C(=O)N2CCC3(CCN(C)CC3)CC2)cc1,> 20 µM (inactive)
8,CS(=O)(=O)N1CCC[C@@]2(CCN(Cc3nccs3)C2)C1,> 20 µM (inactive)
9,COc1ccc2[nH]cc(CCNc3cc(-c4ccc(C(=O)N(C)C)cc4)ncn3)c2c1,> 20 µM (inactive)
10,O=C(Nc1ccccc1)N1CCC2(CC1)CCN(C(=O)c1ccncc1)CC2,> 20 µM (inactive)
11,N#Cc1cccc(-c2nc(NCc3cccnc3)c3ccccc3n2)c1,> 20 µM (inactive)
12,COc1ccc(-n2c(=O)c(-c3cc(F)cc(F)c3)nc3cnc(N(C)C)nc32)cc1,> 20 µM (inactive)
13,COc1ccc(-n2c(=O)c(C)nc3cnc(Oc4ccccc4)nc32)cc1,> 20 µM (inactive)
14,CS(=O)(=O)N1CCC[C@@]2(CCN(c3ccccn3)C2)C1,> 20 µM (inactive)
15,CN(C)C(=O)c1ccc(-c2nc(NCc3cccs3)c3ccccc3n2)cc1,> 20 µM (inactive)
16,CS(=O)(=O)Nc1cccc(-c2ccc3ncnc(N4CCNCC4)c3c2)c1,> 20 µM (inactive)
17,Cn1cccc1C(=O)N1CCC2(CCCN(c3ccc(-c4ccccc4)cc3)C2)CC1,> 20 µM (inactive)
18,Cn1cc(-c2nc3cnc(Oc4ccccc4)nc3n(C3CC3)c2=O)c2ccccc21,> 20 µM (inactive)
19,Cc1cccc(CNc2ncncc2-c2ccccc2C(F)(F)F)c1,> 20 µM (inactive)
20,O=c1c(-c2ccc(F)cc2)nc2cnc(Nc3ccccc3)nc2n1C1CC1,> 20 µM (inactive)

row,Structure (SMILES),Potency
1,CC(=O)NCCNc1nc(-c2c(C)noc2C)nc2ccccc12,> 20 µM (inactive)
2,COCC(=O)N1CCC2(CCCN(Cc3nccs3)C2)CC1,> 20 µM (inactive)
3,O=C(c1cnccn1)N1CCC[C@@]2(CCN(c3ccccn3)C2)C1,> 20 µM (inactive)
4,CC(=O)NCCNc1ncncc1-c1ccccc1CN(C)C,> 20 µM (inactive)
5,COc1ccccc1CNc1ncncc1-c1ccc(C(=O)N(C)C)cc1,> 20 µM (inactive)
6,O=C(c1cc(C(F)(F)F)cc(C(F)(F)F)c1)N1CCC2(CCN(Cc3ccncc3)CC2)CC1,> 20 µM (inactive)
7,CS(=O)(=O)Nc1cccc(-c2nc(Nc3ccc(F)cc3)c3ccccc3n2)c1,> 20 µM (inactive)
8,COc1ccc(NC(=O)N2CCCC3(CCN(C(=O)c4cnccn4)CC3)C2)cc1,> 20 µM (inactive)
9,O=c1c(CCc2ccccc2)nc2cncnc2n1C1CC1,> 20 µM (inactive)
10,COC(=O)N1CCC2(CCCN(c3cccc(-c4ccccc4)c3)C2)CC1,> 20 µM (inactive)
11,Cn1c(=O)cnc2cnc(Nc3ccccc3)nc21,> 4 µM (inactive)
12,N#CCCn1c(=O)c(-c2cccc(C#N)c2)nc2cnc(Oc3cccc(Cl)c3)nc21,> 20 µM (inactive)
13,COc1ccc(-c2nc3cnc(N4CCNCC4)nc3n(C3CC3)c2=O)cc1,> 20 µM (inactive)
14,O=C(Nc1ccccc1)N1CCCC2(CCN(C(=O)c3cc(C(F)(F)F)cc(C(F)(F)F)c3)CC2)C1,> 20 µM (inactive)
15,COCCn1c(=O)c(-c2cc(F)cc(F)c2)nc2cnc(N(C)C)nc21,> 20 µM (inactive)
16,COc1ccc2[nH]cc(CCNc3ncncc3-c3ccccc3C(F)(F)F)c2c1,> 20 µM (inactive)
17,Cn1cccc1C(=O)N1CCC2(CC1)CCN(C(c1ccccc1)c1ccccc1)CC2,> 20 µM (inactive)
18,O=c1c(-c2ccc(F)cc2)nc2cnc(N3CCOCC3)nc2n1Cc1cccs1,> 20 µM (inactive)
19,COCCn1c(=O)c(-c2ccccc2)nc2cnc(Oc3ccc(OC)cc3)nc21,> 20 µM (inactive)
20,COc1ccc(CNc2ncnc3ccc(-c4cccc(NS(C)(=O)=O)c4)cc23)c(OC)c1,> 20 µM (inactive)
